Consider 24 molecules from PubChem BioAssay (NCI).

Some test systems named below: BT-549 breast; MDA-MB-435 melanoma; SW-620 colon; MCF7 breast; HCT-116 colon; HCC-2998 colon; KM12 colon.
What all share (assay): NCI-60 one-dose screen, 48 h (100 = growth as untreated, 0 = no growth, -100 = all killed)
Settings in all cases: 10 µM unless noted

The panel holds about 83,000 compounds, 20% with a hit somewhere; the sample as a whole holds those more often.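 Single-dose data. Exposure time 48 hours. Values below 10 considered active.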 A number with no mark means an inactive call. Activity calls are given as the source filed them.

Take `COc1cc(-c2cn(-c3ccc(Cl)c(Cl)c3)c(=O)[nH]2)cc(OC)c1OC`: the growth in the assay on BT-549 breast is 102%; in the assay on MDA-MB-435 melanoma it was 96.4%; with SW-620 colon, 109%; with MCF7 breast, 87.7%; with HCT-116 colon, 78.7%; in the assay on HCC-2998 colon, 99.9%. Further, the growth in the assay on KM12 colon is 90.8%.
On to `COc1ccc2c(c1)OC13Oc4cc(OC)ccc4C=C1CCCCC3=C2`, for which the growth is 92% in the assay on BT-549 breast; 105% with MDA-MB-435 melanoma; 90.7% in the assay on SW-620 colon; 75.2% in the assay on MCF7 breast; 73.4% in the assay with HCT-116 colon; 97.7% with HCC-2998 colon. In the assay on KM12 colon, the growth was 94.8%.
Turning to `C=C1C(=O)O[C@H]2[C@H]1CC/C(COC(=O)c1cccnc1N)=C\CC[C@@]1(C)O[C@@H]21`, the growth in the assay with BT-549 breast is -37.2% (active); in the assay on MDA-MB-435 melanoma, -4.17% (active); in the assay on SW-620 colon, 4.05% (active); in the assay on MCF7 breast, 7.98% (active); in the assay on HCT-116 colon it was 3.94% (active); in the assay with HCC-2998 colon, 35.3%. In the assay on KM12 colon, the growth was 13.4%.
Turning to `COc1cc(-c2csc(NC(=O)Nc3ccc(Cl)cc3)n2)cc(OC)c1OC`, the growth in the assay on BT-549 breast is 31.9%; in the assay on MDA-MB-435 melanoma, 18.1%; with SW-620 colon, 42.1%; with MCF7 breast, 8.71% (active); in the assay with HCT-116 colon, 17.8%; in the assay on HCC-2998 colon, 38.9%. Besides, the growth in the assay with KM12 colon is 13.4%.
For the molecule `Cc1ccc2nc3nc4ccc[nH]c4cc3c2c1`, the growth is 93.2% in the assay with BT-549 breast; 106% in the assay on MDA-MB-435 melanoma; 108% in the assay on SW-620 colon; 2.23% (active) in the assay on MCF7 breast; 97.1% in the assay with HCT-116 colon; 63.7% with HCC-2998 colon. Besides, the growth with KM12 colon was 47.8%.
For `O=C(O)c1cn(C2CC2)c2cc(N3CCN(C(=O)CSc4nnc(-c5ccc(Cl)cc5)n4-c4ccccc4)CC3)c(F)cc2c1=O`, the growth in the assay with BT-549 breast was 99.1%; in the assay on MDA-MB-435 melanoma it was 102%; with SW-620 colon, 109%; with MCF7 breast it was 110%; with HCT-116 colon, 103%; in the assay on HCC-2998 colon, 102%. The growth in the assay on KM12 colon is 103%.
Turning to `Cc1c(Cl)cccc1NC(=O)c1sc2nc3c(cc2c1N)CCCCCC3`, the growth is 11.2% with BT-549 breast; -19.5% (active) in the assay on MDA-MB-435 melanoma; 21.4% with SW-620 colon; 15.1% in the assay on MCF7 breast; 5.07% (active) with HCT-116 colon; 52.2% in the assay on HCC-2998 colon. In the assay on KM12 colon, the growth is 19.1%.
For `C=CCn1c(SCC(=O)Nc2ccc(C(=O)/C=C/c3cc(OC)c(OC)c(OC)c3)cc2)nnc1-c1ccccc1`, the growth in the assay on BT-549 breast is 95.5%; with MDA-MB-435 melanoma it was 50%; in the assay on SW-620 colon it was 73.2%; in the assay with MCF7 breast it was 13.6%; in the assay on HCT-116 colon it was 15.8%; in the assay on HCC-2998 colon, 108%. Moreover, in the assay with KM12 colon, the growth was 54.4%.
As to `C=C1C(=O)O[C@H]2[C@H]1CC/C(COC(=O)c1cn(C)c3ccccc13)=C\CC[C@@]1(C)O[C@@H]21`, the growth is -24.4% (active) in the assay with BT-549 breast; -51.2% (active) with MDA-MB-435 melanoma; -65.7% (active) in the assay with SW-620 colon; -46.1% (active) in the assay on MCF7 breast; -77.6% (active) in the assay on HCT-116 colon; 34.9% in the assay on HCC-2998 colon. In the assay with KM12 colon, the growth is 31.2%.
Take `CC(C)NS(=O)(=O)c1cccc(-c2ccc3c(=O)n(CCCN)c4c(c3c2)C(=O)c2ccccc2-4)c1`: the growth in the assay with BT-549 breast was 99.8%; in the assay on MDA-MB-435 melanoma it was 107%; in the assay with SW-620 colon, 92.4%; in the assay on MCF7 breast, 101%; with HCT-116 colon, 96.6%; with HCC-2998 colon, 105%. In addition, the growth in the assay on KM12 colon was 98.9%.
`O=C(CN1N=C(c2ccc(F)cc2)CCC1=O)Nc1nc2ccccc2s1`: the growth with BT-549 breast is -71.2% (active); in the assay with MDA-MB-435 melanoma, 99.9%; with SW-620 colon it was 57.8%; in the assay with MCF7 breast, 87.4%; in the assay on HCT-116 colon it was 70.7%; in the assay with HCC-2998 colon it was 95.7%. The growth in the assay on KM12 colon is 45.1%.
For the molecule `O=C1c2ccccc2C(=O)c2c1oc1c2c(=O)[nH]c2ccc(Cl)cc21`, the growth was 38% in the assay on BT-549 breast; 10.2% in the assay with MDA-MB-435 melanoma; -53% (active) in the assay on SW-620 colon; 0.704% (active) in the assay with MCF7 breast; -12.2% (active) in the assay with HCT-116 colon; 65.1% in the assay with HCC-2998 colon. For the same molecule, in the assay with KM12 colon, the growth is 0.119% (active).
For the molecule `NC(=O)c1ccc(C2C3=C(CCCC3=O)OC3=C2C(=O)c2ccccc2C3=O)cc1` (stereo not drawn), the growth with BT-549 breast was 81.4%; with MDA-MB-435 melanoma, -87.4% (active); in the assay with SW-620 colon, 12%; in the assay with MCF7 breast, -28.8% (active); in the assay on HCT-116 colon, 1.17% (active); in the assay with HCC-2998 colon, 77.7%. Also, in the assay on KM12 colon, the growth is 44.1%.
`N#Cc1nc(-c2ccccc2)oc1S(=O)(=O)NCC(c1ccc(Cl)cc1)N1CCCCC1` (stereo not drawn): the growth in the assay on BT-549 breast is 77.6%; in the assay on MDA-MB-435 melanoma it was 64.3%; with SW-620 colon it was 26.5%; with MCF7 breast, 35%; in the assay with HCT-116 colon, 27.3%; with HCC-2998 colon, 107%. Moreover, in the assay on KM12 colon, the growth is 80.6%.
Regarding `COc1ccc(/C=C(/C(=O)N2CCCC2)c2cc(OC)c(OC)c(OC)c2)cc1`, the growth is 61.1% in the assay with BT-549 breast; -18.3% (active) with MDA-MB-435 melanoma; 22.1% in the assay on SW-620 colon; 24.8% in the assay with MCF7 breast; 23.8% with HCT-116 colon; 80.1% in the assay on HCC-2998 colon. Moreover, the growth in the assay with KM12 colon was 31.9%.
Turning to `Fc1ccc(N/N=C/c2ccc(-n3cccn3)cc2)cc1`, the growth is 92.2% with BT-549 breast; 95.2% in the assay on MDA-MB-435 melanoma; 79.6% with SW-620 colon; 77% in the assay with MCF7 breast; 91.9% in the assay with HCT-116 colon; 97.5% in the assay on HCC-2998 colon. For the same molecule, in the assay with KM12 colon, the growth was 80.1%.
Turning to `O=C(N/N=C/C[C@@H]1[C@@H](/C=C/[C@@H](O)COc2cccc(Cl)c2)[C@H](O)C[C@@H]1O)c1ccncc1`, the growth with BT-549 breast was 95.3%; in the assay on MDA-MB-435 melanoma, 99.8%; in the assay on SW-620 colon, 94.2%; with MCF7 breast it was 99.1%; in the assay with HCT-116 colon it was 92.7%; with HCC-2998 colon it was 104%. In the assay on KM12 colon, the growth is 105%.
As for `CC1CCN(CCCCCOc2ccc3oc4cc(Cl)ccc4c(=O)c3c2)CC1`, the growth in the assay with BT-549 breast was 81.8%; in the assay with MDA-MB-435 melanoma it was 3.73% (active); in the assay on SW-620 colon, 36.8%; in the assay with MCF7 breast it was 45.9%; with HCT-116 colon, 23.3%; in the assay on HCC-2998 colon, 79.3%. Also, the growth in the assay with KM12 colon is 49.5%.
On to `CCOC(=O)c1c(-c2ccc(O)cc2)c(C#N)c2c(C#N)c(N)nn2c1N`, for which the growth was 60.9% with BT-549 breast; 1.63% (active) with MDA-MB-435 melanoma; 42.6% with SW-620 colon; 31.5% with MCF7 breast; 67.6% with HCT-116 colon; 80.9% in the assay on HCC-2998 colon. Besides, the growth in the assay on KM12 colon was 47.5%.
On to `COc1cc(C(=O)Nc2cc(O)c(C/C=C(\C)CCC=C(C)C)c(O)c2)cc2c1O[C@]1(C)CC[C@@H](O)C(C)(C)[C@H]1C2`, for which the growth with BT-549 breast is 18.4%; in the assay with MDA-MB-435 melanoma it was 17.1%; in the assay on SW-620 colon it was 4.02% (active); with MCF7 breast, 10.2%; with HCT-116 colon it was 13.2%; in the assay on HCC-2998 colon it was 23.2%. Also, the growth with KM12 colon is 13.3%.
Take `CC(=O)c1ccc(NC(=O)CSc2nnc(-c3cc(-c4ccc(Cl)cc4)nc4ccccc34)o2)cc1`: the growth in the assay on BT-549 breast was 79.7%; in the assay with MDA-MB-435 melanoma, 85.5%; in the assay with SW-620 colon, 75.6%; in the assay with MCF7 breast it was 55.8%; in the assay with HCT-116 colon, 20.8%; with HCC-2998 colon, 101%. Besides, the growth with KM12 colon is 89.3%.
As to `COc1cc(C2=NNC(c3ccc(N(C)C)cc3)C2)cc(OC)c1OC` (stereo not drawn), the growth in the assay on BT-549 breast was 35.1%; with MDA-MB-435 melanoma, 19%; with SW-620 colon, 20%; with MCF7 breast, 20.2%; with HCT-116 colon it was 9.9% (active); with HCC-2998 colon, 7.82% (active). Further, the growth with KM12 colon is 14.4%.
In the case of `COc1cc(C(=O)N2CCN(c3ccccc3OC)CC2)c(NC(=O)c2cnccn2)cc1OCc1ccccc1`, the growth was 97.6% with BT-549 breast; 95.1% in the assay on MDA-MB-435 melanoma; 101% with SW-620 colon; 109% with MCF7 breast; 87.8% in the assay on HCT-116 colon; 87.3% with HCC-2998 colon. In addition, the growth in the assay on KM12 colon is 90.7%.
`CC(/C=C/c1ccccc1)=N/NC(=O)c1ccncc1`: the growth in the assay on BT-549 breast is 105%; in the assay with MDA-MB-435 melanoma, 106%; in the assay on SW-620 colon it was 98.7%; in the assay with MCF7 breast, 93.6%; with HCT-116 colon, 92.7%; in the assay on HCC-2998 colon, 107%. The growth in the assay with KM12 colon is 105%.
